Screens (PubChem)
Pf growth 96h = P. falciparum growth inhibition at 96 hour, primary screen for plastid delayed-death inhibitors | P. falciparum luciferase reporter growth, 96 h | Potency, µM (doses to about 28.7 µM), without a hit: top-dose activity change, negative = inhibition, usual class: inhibitors | actives 6.9% (n = 320,000) | AID 504834; note: potency is the fitted concentration of half-maximal effect; % is set by controls: 0 for no effect and ±100 for the full control effect
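Luminescence readout: decreased luciferase signal marks inhibited growth of reporter-expressing P. falciparum in infected red cells (2% hematocrit, 0.05% parasitemia final), exposed to compound two generations (96 h, 37 C, 5% CO2).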
Sm TGR inh = inhibitors of Schistosoma mansoni thioredoxin glutathione reductase. Q962Y6. purified TGR, DTNB reduction, TNB absorbance 405 nm. Potency, µM (top dose mostly 114 µM), for the others: at the highest dose activity change, negative = inhibition, most hits filed as inhibitors. actives 3% (n = 360,000). AID 485364; note: potency is the fitted concentration of half-maximal effect; % is set by controls: 0 for no effect and ±100 for the full control effect; nearly all actives have a fitted effect of over 60% in size
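First, TGR (20 nM dispensed) and NADPH were mixed with compound. Second, a 15 min room-temperature incubation followed. Third, further NADPH and then DTNB were added to start the reaction. Finally, TNB absorbance was monitored kinetically.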
Pf growth 48h = inhibits P. falciparum growth in the first generation, 48 h. P. falciparum luciferase growth in erythrocytes, 48 h. actives 5.9% (n = 310,000). Potency, µM (highest dose often 28.7 µM), inactives show at the highest dose activity change, negative = inhibition, actives largely listed as inhibitors. AID 504832; note: potency is the fitted concentration of half-maximal effect; % is set by controls: 0 for no effect and ±100 for the full control effect
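Parasite viability was followed by luminescence of a genomically integrated firefly luciferase. Cultures held 0.1% parasitemia at 2% hematocrit (final), incubated under 5% CO2 at 37 C.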
HCMV inh = inhibitors of human cytomegalovirus. HFF cells, HCMV-luciferase reporter, 72 h; active compounds read low. actives 4.5% (n = 410,000). activity change, negative = inhibition, % at 57.5 µM; in the data active = activity change below about -60%; inconclusive = no clear call, values can overlap the other calls; inactive = above about -39%; note: % is set by controls: 0 for no effect and ±100 for the full control effect
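Inhibition of viral replication was scored as loss of reporter luminescence in HFFs infected with HCMV-luciferase (MOI 1 PFU/cell) for 72 h; compounds tested at 2 doses, normalized to buffer and Salinomycin controls.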
HCV inhibitor = HCV inhibition; Potency, µM (top dose mostly 41.8 µM), for inactives: at the highest dose activity change, negative = inhibition, actives largely listed as inhibitors; AID 651820; Huh7.5.1 HCVcc-Cre infection, luciferase reporter, 44 h; actives 3.4% (n = 340,000); note: potency is the fitted concentration of half-maximal effect; % is set by controls: 0 for no effect and ±100 for the full control effect
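Infectious HCVcc-Cre (~0.5 moi) was added to cells just after compound, with cells seeded 4 h earlier at 1,000 per well. Luciferase activity after 44 h culture reported infection; substrate was incubated 15 min at room temperature before reading.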
SARS PLpro yeast = blocks SARS-CoV papain-like protease in a yeast assay | S. cerevisiae expressing SARS-CoV PLpro, growth rescue | Potency, µM (titrated, usually from 32.9 µM), for the others: top-dose activity, positive = growth rescue, usual class: activators | actives 0.19% (n = 330,000) | AID 485353; calls by dose curve; note: potency is the fitted concentration of half-maximal effect; 0% is about no effect; nearly all actives have a fitted effect of over 55% in size
Active calls of the source: *; u = inconclusive; x = not tested or not shown; [ ] = remark or other dose. Hits are enriched below; roughly 15% of the tested compounds scored in any of these assays. Unless noted, calls come from the whole dose curve; as a rule, active = well fitted curve in the direction sought with a large enough effect; inconclusive = small, poorly fitted or top-dose-only effect, or another doubt; inactive = no such curve, though single readings can be large; an effect the other way counts as inactive or inconclusive.

SMILES	Pf growth 96h	Sm TGR inh	Pf growth 48h	HCMV inh	HCV inhibitor	SARS PLpro yeast
CC(=O)N1CC(C(=O)Nc2ccc3c(c2)OCO3)Oc2ccccc21 (stereo unspecified)	x	x	x	-11	32%	0%
COc1cc(C(=O)NCC(c2ccco2)S(=O)(=O)c2cccs2)cc(OC)c1OC (stereo unspecified)	x	8.9µM*	x	11	x	x
O=C(Nc1ccccc1F)c1ccc([N+](=O)[O-])s1	4.1µM*	u	10µM*	u	u	-10%
Cc1ccc(S(=O)(=O)c2c(Nc3ccc(C)c(C)c3)sc(C(=O)c3ccc4c(c3)OCO4)c2N)cc1	x	-9%	x	-4	x	x
CC(C)=CCCC(C)CN1CCC(N2CCC(C(=O)NC(C)C)CC2)CC1 (stereo unspecified)	u	-4%	5.2µM*	-30	2.8µM*	20%
Cc1c(CCC(=O)N[C@@H](CC(C)C)C(=O)O)c(=O)oc2cc3oc4c(c3cc12)CCCC4	21%	u	-2%	u	16%	0%
CCN=c1scc(-c2ccc3c(c2)NC(=O)CO3)n1N=C1CCCC1	u	-7%	u	-77*	16µM*	-3%
COc1cc(S(=O)(=O)N2CCCCC2)ccc1NC(=O)c1ccc(F)cc1	10µM*	6%	8%	10	22%	-2%
CCOc1ccccc1OCCCC(=O)Nc1ccc(Cl)c(S(=O)(=O)N2CCOCC2)c1	7.4µM*	-11%	9.3µM*	u	7.9µM*	4%
Cc1cc(/C=N/NC(=O)c2ccncc2)c(C)n1-c1ccccc1	u	-10%	26%	-25	u	1%
CC(CSc1nc2ccccc2s1)Cn1c(N2CCCC2)nc2c1c(=O)[nH]c(=O)n2C (stereo unspecified)	10µM*	-5%	12µM*	u	u	-1%
COc1ccc(NC(=S)Nc2cccc(C(C)=O)c2)cc1OC	12µM*	u	-1%	1	1%	0%
O=C1[C@H]2[C@@H](c3ccccc3)N[C@]3(CCCN(CC4CCCCC4)C3=O)[C@H]2C(=O)N1Cc1ccccc1	x	x	x	14	x	x
Cc1oc(-c2ccccc2Cl)nc1CSCC(=O)NC1CC1	u	-16%	u	18	u	-1%
Cc1cccc(NC(=O)Nc2nnc(N(C)Cc3ccccc3)s2)c1	x	-7%	x	-8	x	x
Cc1c(C(=O)NN2CCCCC2)nn(-c2ccc(Cl)cc2Cl)c1-c1ccc(Cl)cc1	8.5µM*	x	u	u	x	x
CC(C)OC(=O)/C(=C/c1ccco1)c1ccccc1	-4%	10µM*	-18%	-12	5%	0%
COc1cccc(N(C(=O)Cc2cccs2)C(C(=O)NC2CCCC2)c2ccncc2)c1 (stereo unspecified)	16%	-14%	u	u	-4%	0%
COC(=O)c1ccc(Cn2cc(/C=C\[N+](=O)[O-])c3ccccc32)o1	u	-30%	4.7µM*	-16	9%	-15%
CCn1c(SC)nc2c([nH]c3ccccc32)c1=O	x	2%	x	115	x	x
COc1ccc(NC(=O)c2cccc3c2C(=O)c2ccc(-c4ccc(F)cc4OCc4ccccc4)cc2S3(=O)=O)cc1	x	x	x	-64*	-6%	-1%
c1ccc(OCCCCN2CCCCC2)cc1	27%	-6%	-1%	7	-23%	-7%
COc1ccc(/C=N/NC(=O)CNC(=O)/C=C/c2ccco2)cc1OC	375%	25µM*	-2%	0	0%	-4%
CNC(=O)CSc1nnc(-c2ccco2)n1-c1cccc(C)c1	-13%	7%	-21%	42	-27%	u
COc1ccc(/C=C/C(=O)NC(=S)NNC(=O)c2ccco2)cc1	10µM*	4%	34%	63	u	-8%
CCCCN(C(=O)CC1CCCC1)c1c(N)n(CCC)c(=O)[nH]c1=O	-20%	0.56µM*	-9%	-4	13%	5%
COc1ccc(NC(=O)c2ccc(-c3ccc(C)c4ccccc34)o2)cc1	37%	45µM*	36%	2	u	-10%
